These compounds were tested against Shiga toxin 2 (Escherichia coli O157:H7) (UniProt P09385+P09386) (assay: E. coli 0.157:H7 Shiga Toxin SOP - stx2 screening assay). Details: 30 µM.
Format: functional
Parameters: scale not given: direction of the effect not stated beside the values
In the case of `COc1cc(C)nc(N2CCN(C(=O)CCn3cc(C)cn3)CC2)n1`, the Percent Effect is reported as 12%.
For `O=C(c1cscn1)N1C[C@H]2CCCC(OCc3cccnc3)[C@H]2C1` (stereo partly specified), the Percent Effect was -13.5%.
With `Cc1nc(C)n(C2CCCN(C(=O)Cc3cccnc3)C2)n1` (stereo unspecified) the Percent Effect was 1.27%.
`COc1cc(C)sc1C(=O)N1CCC(Nc2cccnc2)CC1` gave a Percent Effect of -50.2%.
`COCCOc1ccc(NC(=O)C2CCC2)cn1` gave a Percent Effect of -10.4%.
In the case of `CCCn1nc2c(cc1=O)CN(CCCS(N)(=O)=O)CC2`, the Percent Effect is reported as 7.35%.
`CC(C)C(C(=O)N1CCC(N(C)c2cccnn2)CC1)n1cncn1` (stereo unspecified) gave a Percent Effect of 11.4%.
Compound `Cc1ncsc1CN1CC[C@H]2C(=O)N(c3ccccc3)CCO[C@H]2C1` has a Percent Effect of 3.87%.
Compound `Cc1cc(C2CCCN(CCc3ccccn3)C2)n[nH]1` (stereo unspecified) has a Percent Effect of -1.21%.
`COCC1CN(C(=O)CNC(C)=O)Cc2ncnn2C1` (stereo unspecified) gave a Percent Effect of -26.6%.
With `Cc1cc(CN2CC[C@H]3C[C@H](C(=O)N4CCC(C)CC4)O[C@H]3C2)no1` the Percent Effect was 0.444%.
With `Cc1cc(C)c(CNC(=O)N2CCCC2c2ccccc2)c(=O)[nH]1` (stereo unspecified) the Percent Effect was -21.1%.
`Cc1cnn(CC2CN(c3ncnc4ccsc34)CCO2)c1` (stereo unspecified) showed a Percent Effect of -0.262%.
Work on `CCn1nc2c(cc1=O)CN(Cc1nc(-c3ccsc3)no1)CC2` yielded a Percent Effect of -16.2%.
For `CN(C)CCO[C@H]1CN(Cc2cccc(C#N)c2)[C@@H]2COC[C@H]12`, the Percent Effect was -21.2%.
Compound `O=C1CCSCC(C(=O)N2CCN(C3CCCCC3)CC2)N1` (stereo unspecified) has a Percent Effect of -2.45%.
`CN(CCCOc1ccccc1)C(=O)CN1CCc2cncnc2C1` showed a Percent Effect of 9.42%.
For `Cc1ccn(-c2ccc(C(=O)N3CCCC(n4ccnc4)C3)cc2)n1` (stereo unspecified), the Percent Effect was -14.7%.
Compound `COc1ccc(CCN2CCN(C(=O)c3scnc3C)CC2)cc1` has a Percent Effect of 0.201%.
`COC(=O)C(c1cc(F)ccc1F)N(C)C(=O)c1cccnc1O` (stereo unspecified) was tested, and the Percent Effect was 8.11%.
In the case of `Cc1ccc(C)c(-n2ccc3nc(N4CCCC4)ncc3c2=O)c1`, the Percent Effect is reported as -36.3%.

From ChEMBL document CHEMBL3988442, “University of Dundee, Small-Polar-MMV Screening Library” (2021)
